The values that follow come from PubChem BioAssay (EPA / NIEHS).

Broadly, the AC50 is the concentration giving half of the maximal activity seen.

The target in assay [1] is Cellular tumor antigen p53 (Homo sapiens) (UniProt P04637). As to the kind of experiment: TOX21_p53_BLA_p2_ratio: Tox21 HCT-116 p53 Agonism Beta-lactamase Assay, Ratio, Phase 2 (AID 2283592). The gist of the method: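 Ratio endpoint: beta-lactamase cleavage of CCF4-AM, blue (460 nm) over green (530 nm). HCT116 reporter line; 16 h treatment, 37C; substrate 2 h RT.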
Assay [2] is described as follows: TOX21_p53_BLA_p3_viability: Viability Assessment in the Tox21 HCT-116 p53 Agonism Beta-lactamase Assay, Phase 3 (AID 2283593).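 Also: cells exposed to compound for 16 h before reading.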 The method in brief: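 HCT116 cells, 4000/well, dosed 5 h after plating by pin transfer (217-fold dilution from DMSO stock) and incubated 16 h at 37C, 5% CO2. Viability read as ATP luminescence with CellTiter-Glo after 30 min at room temperature.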

Assay [3] addresses Cellular tumor antigen p53 (Homo sapiens) (UniProt P04637). As to the kind of experiment: TOX21_p53_BLA_p3_ratio: Tox21 HCT-116 p53 Agonism Beta-lactamase Assay, Ratio, Phase 3 (AID 2283596). The gist of the method:
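Cells were seeded at 4000/well, rested 5 h at 37C, then dosed with DMSO compound solutions (217-fold dilution) for 16 h. CCF4-AM substrate was loaded for 2 h at room temperature, and the 460/530 nm emission ratio was fitted for gain of signal versus DMSO.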

Assay [4] in a line: TOX21_p53_BLA_p4_viability: Viability Assessment in the Tox21 HCT-116 p53 Agonism Beta-lactamase Assay, Phase 4 (AID 2283597).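 Also: hits lower the luminescence signal meaning cytotoxicity.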 The method in brief: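 Cytotoxicity was inferred from loss of CellTiter-Glo luminescence. HCT116 cells had been dosed with compounds after 5 h plating, incubated 16 h at 37C and 5% CO2, and exposed to the CCF4-AM substrate for 2 h.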
In assay [5] the target is Cellular tumor antigen p53 (Homo sapiens) (UniProt P04637). As to the kind of experiment: TOX21_p53_BLA_p5_ratio: Tox21 HCT-116 p53 Agonism Beta-lactamase Assay, Ratio, Phase 5 (AID 2283599). The method in brief:
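HCT-116 p53-bla cells (4000/well) plated 5 h, dosed with compound (217-fold DMSO dilution) for 16 h at 37 C; CCF4-AM substrate 2 h at room temperature. Activity is the 460/530 nm emission ratio (405 nm excitation), fitted in gain-of-signal direction versus DMSO.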

For assay [6] the target is unchanged. Put plainly: TOX21_p53_BLA_p4_ratio: Tox21 HCT-116 p53 Agonism Beta-lactamase Assay, Ratio, Phase 4 (AID 2283601). The gist of the method: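 HCT-116 p53 beta-lactamase reporter cells (4000/well) preincubated 5 h, then compound (217-fold dilution of DMSO stock) for 16 h at 37C. CCF4-AM substrate added 2 h at room temperature; 460/530 nm emission ratio fitted upward versus DMSO.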

Assay [7] in a line: TOX21_p53_BLA_p5_viability: Viability Assessment in the Tox21 HCT-116 p53 Agonism Beta-lactamase Assay, Phase 5 (AID 2283600). The method in brief:
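Luciferase-coupled ATP quantitation of cells treated for 16 h (37C, 5% CO2) with test chemicals delivered in DMSO via a 217-fold dilution; 4000 cells/well; reagent incubated 30 min at room temperature before luminescence reading.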

Values joined by “and” are separate entries in the source; they are usually repeats but may differ in a detail not shown here. Identical values can stand only once. Inconclusive results are not listed. Where a structure was tested more than once in an assay, its records may differ in their call. Active and inactive are the calls of the source. The calls were made as follows: active = hit-call score of the fitted dose curve at least 0.9, where 1 is the maximum; inconclusive = response in the unintended direction; inactive = score below 0.9.

Sequence of Cellular tumor antigen p53 (Homo sapiens) (P04637 whole entry, looked up): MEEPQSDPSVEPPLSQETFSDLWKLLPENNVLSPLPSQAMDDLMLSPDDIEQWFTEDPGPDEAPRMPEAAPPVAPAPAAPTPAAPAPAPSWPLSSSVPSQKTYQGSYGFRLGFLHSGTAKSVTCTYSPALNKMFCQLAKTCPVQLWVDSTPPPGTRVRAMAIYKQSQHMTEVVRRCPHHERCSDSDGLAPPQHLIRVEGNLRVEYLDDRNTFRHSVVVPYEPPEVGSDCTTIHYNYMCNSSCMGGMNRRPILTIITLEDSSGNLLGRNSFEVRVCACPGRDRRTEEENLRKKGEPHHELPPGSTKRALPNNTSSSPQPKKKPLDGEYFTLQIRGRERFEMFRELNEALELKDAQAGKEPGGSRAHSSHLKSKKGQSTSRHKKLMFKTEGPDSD

Consider `CN1C(=O)CN2CCc3ccccc3C2c2cc(Cl)ccc21` (configuration not stated), for which the half-maximal activity concentration (AC50) was 35.6 µM (active) in assay [1], 39.8 µM (active) in assay [3], 22.8 µM (active) in assay [5] and 33.8 µM (active) in assay [6]. The outcome in assay [2] and in assay [4] was inactive.
For `CCCCCCCCCCCCCCC[C@H](O)[C@@H](N)CO`, the result in assay [1], in assay [2], in assay [3], in assay [4], in assay [5] and in assay [6] was inactive.
On to `O=[N+]([O-])c1cccc(S(=O)(=O)O)c1`, for which the result in assay [1], in assay [2], in assay [3], in assay [4], in assay [5] and in assay [6] was inactive.
Regarding `CO[C@@H]1[C@@H](OC)[C@H](C)[C@@](O)(CC(=O)O)O[C@H]1[C@H](C)[C@H]1O[C@@]2(CC[C@@](C)([C@H]3CC[C@@](C)([C@@H]4O[C@@H]([C@H]5O[C@](C)(O)[C@H](C)C[C@@H]5C)C[C@@H]4OC4C[C@H](OC)[C@@H](OC)[C@H](C)O4)O3)O2)C[C@H](O)[C@H]1C` (some centres not stated), the results for the AC50 in assay [1] and in assay [5] were 8.98 µM (active) and 16.7 µM (active), respectively. The outcome in assay [2], in assay [3], in assay [4] and in assay [6] was inactive.
In the case of `CCN(CC)CCSC(=O)C(c1ccccc1)c1ccccc1`, the result in assay [1], in assay [2], in assay [3], in assay [4], in assay [5] and in assay [7] was inactive. For the same compound, the result in assay [6] was inactive.
In the case of `C=C(C)C(=O)OCCCC`, the result in assay [1], in assay [2], in assay [3], in assay [4], in assay [5] and in assay [6] was inactive.
In the case of `CC(=O)[C@]1(O)Cc2c(O)c3c(c(O)c2[C@@H](O[C@H]2C[C@H](N)[C@H](O)[C@H](C)O2)C1)C(=O)c1c(O)cccc1C3=O`, the AC50 in assay [1] was 346 nM (active) and 263 nM (active); in assay [3], 222 nM (active) and 212 nM (active); in assay [6], 0.571 µM (active). Also, the compound was called inactive in assay [2], in assay [4], in assay [5], in assay [7] and in assay [6].
Regarding `O=C(O)c1cc(O)c2c(c1)C(=O)c1cccc(O)c1C2=O`, the result in assay [1], in assay [2], in assay [3], in assay [4], in assay [5] and in assay [7] was inactive. The outcome in assay [6] was inactive.
